Measured values from the supplement of paper PMC3334620.
Whole data set: some 33,000 sequences, median “E-score (-0.5 to 0.5)” near -0.035, cut for the highest 2% near 0.35. The list comes from a sample in which the highest values are over-represented; it also holds similar and randomly drawn sequences.

Target: T1, Pdr3 (UniProt P33200)
T1 sequence: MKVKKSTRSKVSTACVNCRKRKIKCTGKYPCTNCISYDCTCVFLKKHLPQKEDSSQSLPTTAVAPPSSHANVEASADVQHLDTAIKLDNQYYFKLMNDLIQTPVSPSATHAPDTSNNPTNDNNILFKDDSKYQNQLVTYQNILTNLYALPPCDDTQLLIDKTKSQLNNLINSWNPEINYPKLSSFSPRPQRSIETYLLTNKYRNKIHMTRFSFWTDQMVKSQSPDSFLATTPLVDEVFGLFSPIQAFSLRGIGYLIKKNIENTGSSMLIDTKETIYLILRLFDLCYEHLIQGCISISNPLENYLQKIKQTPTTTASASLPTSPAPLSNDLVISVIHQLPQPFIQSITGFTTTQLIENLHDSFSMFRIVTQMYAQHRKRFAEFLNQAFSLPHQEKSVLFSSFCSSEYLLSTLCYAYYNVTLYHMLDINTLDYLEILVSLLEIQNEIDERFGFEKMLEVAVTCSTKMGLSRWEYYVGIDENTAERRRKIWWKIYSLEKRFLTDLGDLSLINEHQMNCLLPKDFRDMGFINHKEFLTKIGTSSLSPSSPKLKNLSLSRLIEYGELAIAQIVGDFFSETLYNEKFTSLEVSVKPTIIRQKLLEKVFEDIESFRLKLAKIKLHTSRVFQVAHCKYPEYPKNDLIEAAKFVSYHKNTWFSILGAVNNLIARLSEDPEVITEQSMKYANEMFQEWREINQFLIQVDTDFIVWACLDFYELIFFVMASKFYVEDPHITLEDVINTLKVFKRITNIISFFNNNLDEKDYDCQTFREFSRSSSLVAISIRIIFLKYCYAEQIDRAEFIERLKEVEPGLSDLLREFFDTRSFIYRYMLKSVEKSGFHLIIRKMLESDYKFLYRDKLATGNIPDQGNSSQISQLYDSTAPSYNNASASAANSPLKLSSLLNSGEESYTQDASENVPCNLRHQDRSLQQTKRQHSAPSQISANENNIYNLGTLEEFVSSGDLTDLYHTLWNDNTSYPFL
Assay: PBM E-score (8-mer binding enrichment) (E-score (-0.5 to 0.5)); higher = stronger / more preferred TF binding
Conditions: protein concentration: 200 nM; construct: GST-full length
Procedure, shortened: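 Masliner-normalised scans of fluorescent anti-GST signal were the basis for scoring. That signal came from GST-tagged yeast transcription factors applied at about 100-200 nM to double-stranded universal all-10-mer Agilent arrays on fresh or once-stripped slides. Each ungapped eight-base word, pooled with its reverse complement, received an E-score from the Universal PBM Analysis Suite.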

Sequence	PBM E-score
CACCCGCA	0.115
AGCCGGAA	0.438
AGCGGAAC	0.457
ACCGGAAT	0.411
CCGTGTCC	0.356
GCGGGCCA	0.0261
AACAGCTT	0.048
CCGACGGA	0.413
AGGAAACC	0.00802
ACTACGGG	0.118
AATTAGCA	0.103
GCACGGGA	0.315
GACACGGC	0.171
GGGCCCCA	0.092
GCTTGGTA	-0.168
GGAAGCCA	0.0692
CTGCTCGA	-0.176
AACACCCC	0.0302
CGTGGACA	0.108
AACGCAGG	-0.0195
GGCACTAA	0.156
AATCCCGT	0.409
CATCCGCA	0.237
GCGCGCGC	0.388
AACTGTAC	-0.229
GCTACTAC	0.146

Sequence	PBM E-score
AGGACCCG	0.17
ACCGGAAC	0.474
CGGGAAGA	0.391
CGGTTAAA	0.0999
AGGCGGCG	0.0493
AGCCGTAT	0.0899
CCAATAGG	-0.154
TATTCGCA	-0.0986
GCCGGCAA	0.37
AGATGCGC	0.0125
ACGGAAGC	0.427
ATCGCCGC	0.166
AAAACCAA	-0.0135
AACGACCG	-0.146
CATCCGGA	0.426
AGCAACCT	-0.0661
AACCCGCG	0.431
GTCCGTTA	0.321
ATCCGTTC	0.322
CCCTCGGA	0.373
GAGATAAA	0.122
CCGGTCCA	0.0798
AATTCGGA	0.365
ACCCCGGC	0.153
CACGGAGG	0.26
CATGAGTA	-0.168

Sequence	PBM E-score
ATGGTTCC	0.371
AAGGAAAC	0.0238
CGCGAGCG	0.106
ACCTCCGT	0.204
CGGCTCGA	0.174
AGAGGGCG	0.126
GCCGGACA	0.315
AAAGTCAT	-0.0971
GCTTCCAA	-0.143
CGCGCTAA	0.205
ACGTCAGG	-0.326
CTGGCCAA	0.0275
ACGGAAAG	0.44
AGCTCTGC	-0.217
GAGGTCAC	-0.0512
AAACGTCA	-0.149
CCACCCCG	0.165
CACGCGTG	0.283
AGCGGATC	0.374
GGTTGCCA	0.233
ATTAGCAG	-0.0762
CACAGAAG	-0.109
ATCGGAAT	0.43
CCGGGTTA	0.353
GCACCGTA	0.067
CATTCGGA	0.356

Sequence	PBM E-score
AACTCGAC	0.0587
AGTTCCAC	-0.00065
AAGCAGCG	0.017
ACTGAGAA	-0.121
AAATATAT	0.19
TATTTACA	-0.097
AGCCGCGA	0.187
GCAGCTCC	0.144
CGGGGACC	0.291
CGATTCGA	0.143
CAGTTCCA	-0.0348
CGGAATAG	0.418
CCCCCTAG	-0.342
ACCGGACT	0.285
AAACGGAG	0.184
ACCCCGGG	0.376
AGCAGATC	-0.0743
TCCCCCGA	0.0813
AGCCGGCG	0.372
GCGGCCGA	0.222
AGCCCGAG	-0.044
GGAGGAAA	0.0123
GATTTCCC	0.143
ATCCCGCC	0.322
AGCCCGCT	-0.183
ACGCCCGG	0.311

Sequence	PBM E-score
CCTCTACC	-0.104
CCGGCGGA	0.449
CCGAAGAG	0.129
CCCGGACC	0.334
CGGGATCA	0.344
AAGCAAAG	-0.213
TAAGCACA	0.108
CCCGGCGC	0.26
CCCCGGCA	0.189
AACCGCGG	0.457
AGGCCGGA	0.256
CGGGACCG	0.373
TCTGTGAA	-0.0705
CAGCTCTA	-0.128
GGCGGTTA	0.0539
CATTCCTC	0.0812
CCGCGCGG	0.473
AGCGGAGC	0.216
ACCAGTCG	-0.0214
CCCGGCAG	0.303
ACCTCCTA	-0.192
ACTCCCGA	0.0347
CCTTTCCA	-0.0113
CCGGGGAA	0.356
CCCTGACA	-0.222
AGGGGAAA	-0.0896

Sequence	PBM E-score
TCCACGCA	-0.174
ATCGGACC	0.313
GTGCGGGA	0.252
CCCCGGGG	0.412
AGTTCAAT	-0.139
CGCACGGC	0.142
CGCGGGTC	0.331
AGCGGACA	0.154
ACGGGGAA	0.204
AAATTCCC	0.144
ACTGGAGC	-0.056
CTCAGACC	-0.0888
CTACTTGA	-0.238
ACCGGGTA	0.154
CCCGCCCG	0.372
CCGCTAGG	0.0934
GAATCACC	-0.027
ACACCGGT	0.14
AACGGAGA	0.243
CGTGCTAG	-0.276
AATAGGCG	0.313
ACCTGACT	-0.131
GTACGGTA	0.0177
ACGCCGCC	0.0831
ATCGCATC	0.121
AGGAAGGA	-0.363

Sequence	PBM E-score
ATGTCCGG	0.375
GCCGAAAA	0.276
ACTTTCCG	0.417
AATGGTAG	-0.0896
ATCCGGGA	0.313
AGGAAGTA	0.0507
ACACGGAC	0.299
AGGGATTC	-0.0434
ATCTTTCC	0.265
GGCGGAAC	0.467
GCTATTCA	0.0956
TCCTACAA	0.00772
AATGCCGT	0.36
ACGGCTAG	-0.152
AACCGCTG	-0.114
TGGAACCA	0.188
GACATCTA	-0.0109
ACGTTTTA	-0.16
CCGGCAGG	0.231
CAAGGAAA	0.00732
